A short description of assay [1]: qHTS assay to identify small molecule antagonists of the estrogen related receptor (ERR) signaling pathway from Tox21 library - cell viability counter screen (AID 1224834). Also: nearly all actives have a fitted effect of over 30% in size. The essentials:
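Seeded ERR cells were rested 6 h at 37 C/5% CO2 before compounds, positive and negative controls or DMSO were added. Incubation continued for 17.5 h, and viability was then quantified by CellTiter-Fluor fluorescence.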

Assay [2] concerns the target Luciferin 4-monooxygenase (Photinus pyralis) (UniProt P08659). Put plainly: qHTS assay to identify small molecule inhibitors of firefly luciferase (AID 1224835). Also: nearly all actives have a fitted effect of over 25% in size. Summed up:
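Inhibition of purified Photinus luciferase is measured by luminescence. Substrate levels (D-luciferin, ATP) sit at their KM values. Each compound is tested in a concentration series.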

Assay [3] can be described thus: qHTS assay to identify small molecule agonists of the constitutive androstane receptor (CAR) signaling pathway - cell viability counter screen (AID 1224836). Also: nearly all actives have a fitted effect of over 45% in size. Summed up: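 Fluorescence from CellTiter-Fluor indicates live cells after 23 h exposure. The human hepatoma line expresses hCAR and a CYP2B6-2.2kb reporter. Incubation medium contains 0.75 uM PK11195 (final).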

The target in assay [4] is Nuclear receptor subfamily 1 group I member 3 (Homo sapiens) (UniProt Q14994). Put plainly: qHTS assay to identify small molecule agonists of the constitutive androstane receptor (CAR) signaling pathway (AID 1224839).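 Also: HepG2 cells stably carrying human CAR and a CYP2B6 luciferase reporter; nearly all actives have a fitted effect of over 15% in size.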 The essentials:
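Stable hCAR/CYP2B6-2.2kb HepG2 line in DMEM with 10% FBS; compounds (15 concentrations) and 0.75 uM PK11195 final, 24 h at 37 C/5% CO2, then ONE-Glo luminescence after 30 min.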
Background: Quantitative high-throughput screening tests each substance at several concentrations.

The nature of assay [5]: qHTS assay to identify small molecule antagonists of the estrogen related receptor signaling pathway with the pleiotropic PPARgamma coactivator (PGC) from Tox21 10K library - cell viability counter screen (AID 1224840; active = well fitted cell-killing curve with a large enough effect in the repeat runs, not every such curve was filed as active; also: nearly all actives have a fitted effect of over 40% in size). Summed up: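 Seeded PGC/ERR cells (2,000/well, 6 h, 37 C/5% CO2) get compound by pin tool; 17.5 h incubation at 37 C; CellTiter-Fluor added, 30 min, fluorescence measured.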

Assay [6] is described as follows: qHTS assay to identify small molecule antagonists of the estrogen related receptor signaling pathway with the pleiotropic PPARgamma coactivator (PGC) from Tox21 10K library (AID 1224841; call rule not given here; also: actives are mostly falling curves and most rising ones were filed inactive; nearly all actives have a fitted effect of over 50% in size; also: potency is read from the fitted curve at half-maximal effect). Summed up: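 Test chemicals dissolved in DMSO were applied to pre-incubated (6 h) PGC/ERR cells at 2,000 cells/well for an 18 h, 37 C treatment; reporter luminescence was then read using One-Glo.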

A short description of assay [7]: qHTS assay to identify small molecule agonists of the estrogen related receptor signaling pathway with the pleiotropic PPARgamma coactivator (PGC) from Tox21 10K library (AID 1224842). Also: nearly all actives have a fitted effect of over 15% in size. Summed up:
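Luminescence from One-Glo (30 min, room temperature) measured after PGC/ERR cells had 18 h at 37 C with pinned compound (23 nL in DMSO). Cells had been seeded at 2,000 per well and pre-incubated 6 h.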

The nature of assay [8]: qHTS assay to identify small molecule agonists of the hypoxia (HIF-1) signaling pathway - cell viability counter screen (AID 1224844; calls by dose curve; also: nearly all actives have a fitted effect of over 50% in size; also: potency is read from the fitted curve at half-maximal effect). The essentials: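 HRE-bla ME-180; 0.5% dFBS; cpd 17 h, 37C, 5% CO2; CellTiter-Glo lum., 30 min RT, post-FRET read, same wells.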
Assay [9] can be described thus: qHTS assay to identify small molecule agonists of H2AX (AID 1224845; active = well fitted activation curve with a large enough effect in the signal ratio in the repeat runs, not every such curve was filed as active; the % refers to the signal ratio). The essentials:
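Phospho-H2AX Ser139 measured by HTRF (ex 320 nm; em 665 and 620 nm) after 24 hr antibody incubation. Compounds, 15 concentrations, 0.76% DMSO, were applied to CHO-K1 cells for 3hr at 37C before lysis.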

Assay [10] can be described thus: qHTS assay to identify small molecule agonists of H2AX - cell viability counter screen (AID 1224847; calls by dose curve; also: top concentration of the series differs between compounds; nearly all actives have a fitted effect of over 30% in size). Summed up:
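Viability of CHO-K1 (wild type) cells after 3 hr compound exposure was measured by CellTiter-Glo luminescence.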

Assay [11] is described as follows: qHTS assay to identify small molecule antagonists of the estrogen related receptor (ERR) signaling pathway from Tox21 library (AID 1224848). Also: nearly all actives have a fitted effect of over 50% in size. Also: potency is read from the fitted curve at half-maximal effect. Summed up: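 Luciferase luminescence (ONE-Glo, 30 min room temperature) was the read-out. Cells of the NTP-supplied ERR line, 2,000 per well, were given 6 h at 37 C before compound addition in DMSO and 18 h exposure at 37 C.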

Assay [12] can be described thus: qHTS assay to identify small molecule agonists of the estrogen related receptor (ERR) signaling pathway from Tox21 library (AID 1224849; calls by dose curve; also: nearly all actives have a fitted effect of over 15% in size). The conditions noted are these: ERR reporter cell line, ONE-Glo luciferase, 18 h; at 92.4 µM (top of the series). The essentials:
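Tox21 compounds tested for ERR agonism in an NTP reporter cell line: 18 h treatment at 37 C, then ONE-Glo luminescence.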

Assay [13] in a line: qHTS RealTime-Glo MT Cell Viability Assay in HepG2 cells - 24 hour (AID 1224867). Also: nearly all actives have a fitted effect of over 50% in size. The essentials:
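Tox21 10K library screened in qHTS format on HepG2 cells carrying RealTime-Glo reagents. Compounds were added after a 5 h preincubation, and the luminescent signal from continuous culture was measured repeatedly during 40 h treatment.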

Assay [14] in a line: qHTS RealTime-Glo MT Cell Viability Assay in HEK293 cells - 32 hour (AID 1224868). Also: nearly all actives have a fitted effect of over 50% in size. Also: potency is read from the fitted curve at half-maximal effect. Summed up:
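Luminescence generated by NanoLuc from substrate produced by living HEK293 cells served as the viability signal. Each value reflects the reading at its stated time point during continuous 40 h compound exposure at 37 C.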

Assay [15] can be described thus: A CellTox Green Cytotoxicity Assay to monitor cytotoxicity in HEK293 cells - 0 hour (AID 1224869). Also: nearly all actives have a fitted effect of over 50% in size. Also: potency is read from the fitted curve at half-maximal effect. The essentials: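 Tox21 screen in HEK293: membrane-impermeant cyanine dye fluoresces on binding dead-cell DNA; compound pinned 5 h post-seeding, plates held at 37 C, signal read repeatedly through 40 h.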
Assay [16] can be described thus: qHTS assay to identify small molecule antagonists of the constitutive androstane receptor (CAR) signaling pathway - cell viability counter screen (AID 1224837). Also: nearly all actives have a fitted effect of over 45% in size. The essentials: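 To flag cytotoxic false antagonists, HepG2 hCAR/CYP2B6-2.2kb cells were treated 23 hr with 15-concentration compound series and 50 nM CITCO at 37 C/5% CO2; CellTiter-Fluor fluorescence was the measured end point.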

Assay [17] has as its target Thyrotropin receptor (Homo sapiens) (UniProt P16473). The experiment in a line: qHTS assay to identify small molecule agonists of the thyroid stimulating hormone receptor (TSHR) signaling pathway (AID 1224843; calls by dose curve; also: nearly all actives have a fitted effect of over 45% in size). Summed up:
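Agonist activity read as cAMP rise via d2/cryptate HTRF competition, 1 h room-temperature detection, in HEK293 cells expressing TSHR. Fifteen-point titrations, each run in triplicate, with a 30 min room-temperature incubation beforehand.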

Assay [18] can be described thus: qHTS assay to identify small molecule agonists of the hypoxia (HIF-1) signaling pathway (AID 1224846; active = well fitted activation curve with a large enough effect in the signal ratio in the repeat runs, not every such curve was filed as active; the % refers to the signal ratio). The essentials: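 Reporter induction in HRE-bla ME-180 cells is taken as agonism: cells sit 5 hrs after plating, receive compounds or DMSO only, incubate 17 hrs at 37C under 5% CO2, and are loaded with CCF4-AM for beta-lactamase FRET measurement.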
The target in assay [19] is Nuclear receptor subfamily 1 group I member 3 (Homo sapiens) (UniProt Q14994). Put plainly: qHTS assay to identify small molecule antagonists of the constitutive androstane receptor (CAR) signaling pathway (AID 1224838).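 Also: HepG2 cells stably expressing hCAR with CYP2B6 luciferase reporter stimulated by CITCO; nearly all actives have a fitted effect of over 40% in size.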 Summed up:
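Human hepatoma HepG2 cells expressing hCAR and a CYP2B6 promoter (2.2 kb) luciferase construct; compound titration (15 points) with 50 nM CITCO final, 24 h at 37 C/5% CO2; luminescence via ONE-Glo after 30 min at room temperature.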

Values joined by “and” are separate entries in the source; they are usually repeats but may differ in a detail not shown here. Equal values may be shown once. Records with an inconclusive call do not appear. Some structures have more than one record in an assay (separate samples or runs), and their calls can disagree. Active and inactive are the calls of the source. Unless noted, calls follow the shape of the dose curve; as a rule, active = well fitted curve in the direction sought with a large enough effect in the repeat runs; inconclusive = weak or mixed curves; inactive = no such curve, though single readings can be large; an effect the other way counts as inactive or inconclusive.
% is scaled to controls: 0 for no effect and ±100 for the full control effect.

Sequence of Luciferin 4-monooxygenase (Photinus pyralis) (P08659 whole entry, looked up): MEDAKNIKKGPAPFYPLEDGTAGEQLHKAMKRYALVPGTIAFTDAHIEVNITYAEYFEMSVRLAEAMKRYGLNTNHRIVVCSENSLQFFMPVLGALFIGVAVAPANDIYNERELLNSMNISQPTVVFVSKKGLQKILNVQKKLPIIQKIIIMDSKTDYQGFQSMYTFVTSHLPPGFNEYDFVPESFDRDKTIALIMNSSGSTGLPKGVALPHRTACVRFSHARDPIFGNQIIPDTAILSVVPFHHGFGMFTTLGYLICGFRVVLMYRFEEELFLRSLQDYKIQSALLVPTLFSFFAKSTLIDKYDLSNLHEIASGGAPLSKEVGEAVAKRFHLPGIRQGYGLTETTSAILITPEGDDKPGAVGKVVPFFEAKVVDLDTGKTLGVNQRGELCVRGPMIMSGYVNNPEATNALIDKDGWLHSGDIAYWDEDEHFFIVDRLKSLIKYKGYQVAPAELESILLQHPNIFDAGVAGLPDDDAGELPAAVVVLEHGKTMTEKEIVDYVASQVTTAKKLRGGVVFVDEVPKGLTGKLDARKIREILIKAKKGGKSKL
Sequence of Nuclear receptor subfamily 1 group I member 3 (Homo sapiens) (Q14994 whole entry, looked up): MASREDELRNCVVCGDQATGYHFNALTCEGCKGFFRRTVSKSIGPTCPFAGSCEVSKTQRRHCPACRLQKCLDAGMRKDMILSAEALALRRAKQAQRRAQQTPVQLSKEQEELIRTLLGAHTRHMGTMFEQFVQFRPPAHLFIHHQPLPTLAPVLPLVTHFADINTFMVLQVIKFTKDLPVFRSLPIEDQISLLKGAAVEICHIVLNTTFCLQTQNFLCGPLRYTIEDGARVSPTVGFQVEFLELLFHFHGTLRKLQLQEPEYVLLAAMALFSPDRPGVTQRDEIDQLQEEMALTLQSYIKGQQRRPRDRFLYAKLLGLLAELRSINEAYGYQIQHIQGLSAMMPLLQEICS
Sequence of Thyrotropin receptor (Homo sapiens) (P16473 whole entry, looked up): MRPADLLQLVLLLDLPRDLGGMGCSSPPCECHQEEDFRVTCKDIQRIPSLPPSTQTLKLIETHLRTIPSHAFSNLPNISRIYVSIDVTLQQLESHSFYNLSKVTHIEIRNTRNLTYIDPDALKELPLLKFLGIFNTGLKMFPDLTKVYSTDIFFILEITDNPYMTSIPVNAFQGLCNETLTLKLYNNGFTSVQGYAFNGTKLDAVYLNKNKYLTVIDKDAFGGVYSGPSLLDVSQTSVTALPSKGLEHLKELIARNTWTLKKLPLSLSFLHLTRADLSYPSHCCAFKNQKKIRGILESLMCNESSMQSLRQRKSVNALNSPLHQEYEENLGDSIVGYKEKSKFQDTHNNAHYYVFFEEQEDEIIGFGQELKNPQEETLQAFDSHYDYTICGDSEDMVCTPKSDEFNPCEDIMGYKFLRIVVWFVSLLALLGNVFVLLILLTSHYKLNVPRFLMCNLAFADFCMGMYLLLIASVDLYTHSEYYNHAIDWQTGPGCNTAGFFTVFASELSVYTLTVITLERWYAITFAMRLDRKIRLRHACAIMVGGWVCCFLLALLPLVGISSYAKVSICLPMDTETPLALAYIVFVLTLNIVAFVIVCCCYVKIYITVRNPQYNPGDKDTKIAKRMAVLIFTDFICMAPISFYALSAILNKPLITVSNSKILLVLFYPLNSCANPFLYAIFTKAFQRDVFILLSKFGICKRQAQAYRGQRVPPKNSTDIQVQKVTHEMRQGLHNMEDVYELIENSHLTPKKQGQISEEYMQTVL

For the compound `O=C1CCCCC1`, the Potency entry in assay [1], in [2], in assay [3], in [4], in [5] and in assay [6] was “inactive” each time. Besides, the Potency entry in assay [7], in [8], in assay [9], in assay [10], in assay [11] and in assay [13] was “inactive” throughout. Further, the Potency entry in [14] and in [15] was “inactive” throughout. In assay [12], the activity change, positive = activation is -2.85% (inactive) and -5.66% (inactive).
Turning to `C[C@@H]1O[C@@H](OC[C@H]2O[C@@H](Oc3c(-c4ccc(O)c(O)c4)oc4cc(O)cc(O)c4c3=O)[C@H](O)[C@@H](O)[C@@H]2O)[C@H](O)[C@H](O)[C@H]1O`, the Potency entry in assay [1], in assay [2], in assay [3], in assay [16], in assay [4] and in [5] was “inactive” throughout. Further, the Potency result in assay [17], in assay [8], in assay [10], in assay [13], in assay [14] and in [15] was “inactive” in each case. For the same compound, the call in [18] was inactive.
Turning to `C=C(C)C(=O)OCC(CC)(COC(=O)C(=C)C)COC(=O)C(=C)C`, the Potency entry in [1], in assay [2], in [3], in [16], in assay [4] and in [5] was “inactive” throughout. For the same compound, the Potency result in assay [17], in [8], in [9], in [13] and in [14] was “inactive” in each case. Besides, in assay [15], the Potency result was “inactive and 42.9 µM (active)”.
For `CC(C)(N=C=O)c1cccc(C(C)(C)N=C=O)c1`, the Potency entry in assay [1], in assay [2], in [3], in assay [19], in [4] and in assay [5] was “inactive” in each case. Moreover, the Potency result in [7], in assay [17], in assay [8], in assay [9], in assay [10] and in [13] was “inactive” in each case. Moreover, the Potency result in assay [14] and in assay [15] was “inactive” throughout. The Potency in [6] is 48.2 µM (active) and inactive; in assay [11] it was 54 µM (active) and inactive. Further, the result in assay [18] was inactive. For the same compound, the activity change, positive = activation in assay [12] was -40.3% (inactive) and 2.13% (inactive).
Consider `CC(C)Cc1ccccc1`, for which the Potency entry in assay [1], in assay [2], in assay [3], in assay [16], in [5] and in [17] was “inactive” throughout. The Potency entry in [8], in [9], in assay [13], in assay [14] and in assay [15] was “inactive” in each case.
As for `CCCCC(CC)C(=O)OCCOCCOCCOC(=O)C(CC)CCCC` (stereo unspecified), the Potency result in assay [1], in assay [2], in assay [3], in assay [4], in [5] and in assay [6] was “inactive” throughout. Also, the Potency result in [7], in [8], in assay [9], in assay [10], in [11] and in [13] was “inactive” each time. The activity change, positive = activation in assay [12] was -11.1% (inactive) and 0.258% (inactive).
As for `ClC1=C(Cl)C(Cl)(Cl)C(Cl)=C1Cl`, the Potency result in assay [1], in assay [2], in assay [3], in [19], in [4] and in assay [5] was “inactive” each time. For the same compound, the Potency entry in assay [6], in assay [7], in assay [17], in assay [9], in assay [11] and in [13] was “inactive” in each case. The Potency result in [15] is “inactive”. Also, the Potency in assay [8] is 11 µM (active) and 6.17 µM (active); in assay [14] it was 39.1 µM (active). In addition, the activity change, positive = activation in assay [12] is 5.38% (inactive) and 4.2% (inactive).
In the case of `O=C(O)c1ccc([N+](=O)[O-])cc1`, the Potency result in [1], in assay [2], in assay [3], in assay [16], in assay [4] and in [5] was “inactive” throughout. In addition, the Potency result in assay [8], in [9], in assay [10], in assay [13], in assay [14] and in assay [15] was “inactive” each time. The compound was called inactive in assay [18].

The values are drawn from PubChem BioAssay (Tox21).
